Experiment [1] is described as follows: qHTS profiling for inhibitors of Plasmodium falciparum (3D7) proliferation (AID 743322; call rule not given here;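 further: infected erythrocytes exposed to compound for 72 h before lysis; 100% = DMSO vehicle wells and 0% = 0.29 µM artemisinin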). The conditions noted are these: P. falciparum 3D7 proliferation; at 28.7 µM (top of the series) unless noted. An outline of the steps:
(§1)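 Erythrocytes infected with P. falciparum (0.3% parasitemia, 2.5% hematocrit) incubated with compounds 72 h at 37 C, 5% CO2. Lysis with saponin/Triton buffer containing SYBR Green I, overnight at room temperature in the dark; DNA fluorescence (485/535 nm) normalised to 0.29 uM artemisinin and DMSO.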

A short description of experiment [2]: qHTS profiling for inhibitors of Plasmodium falciparum (DD2) proliferation (AID 743323; call rule not given here). The note with it: lower = more inhibition; at 28.7 µM (top of the series) unless noted. An outline of the steps:
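1536-well qHTS; infected RBCs 0.3% parasitemia/2.5% Hct final; cpd 72 h 37 C 5% CO2; lysis buffer + SYBR Green I, o/n RT dark; FI 485/535; norm. to 0.29 uM artemisinin and DMSO, plate-stack corrected.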

Experiment [3] can be described thus: qHTS profiling for inhibitors of Plasmodium falciparum (HB3) proliferation (AID 743324).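 Further: 100% = DMSO vehicle wells and 0% = artemisinin-treated control wells.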 The note with it: Plasmodium falciparum HB3 blood-stage proliferation; at 28.7 µM (top of the series) unless noted. An outline of the steps: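 P. falciparum HB3 grown in erythrocytes (0.3% parasitemia, 2.5% hematocrit final) with compound for 72 h at 37 C, 5% CO2. Parasite DNA detected by SYBR Green after saponin/triton lysis overnight; normalized to 0.29 uM artemisinin and DMSO.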
(Quantitative high-throughput screening tests each substance at several concentrations.)

Experiment [4] in a line: qHTS profiling of the MIPE4 collection as inhibitors of Plasmodium falciparum (3D7) proliferation (AID 743344; call rule not given here;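 further: scaled between DMSO vehicle wells and 0.29 µM artemisinin as full inhibition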). The conditions noted are these: P. falciparum 3D7 in erythrocytes, SYBR Green DNA fluorescence, 72 h; at 28.5 µM (top of the series). An outline of the steps: as §1
The nature of experiment [5]: qHTS profiling of the MIPE4 collection as inhibitors of Plasmodium falciparum (DD2) proliferation (AID 743345; call rule not given here). The conditions noted are these: P. falciparum Dd2 in erythrocytes, SYBR Green DNA, 72 h; at 28.5 µM (top of the series). Summed up: as §1
Experiment [6] is described as follows: qHTS profiling of the MIPE4 collection as inhibitors of Plasmodium falciparum (DD2) proliferation (Rep 2) (AID 743346; call rule not given here). The note with it: P. falciparum Dd2 in erythrocytes, SYBR Green DNA, 72 h; at 28.5 µM (top of the series). Summed up: as §1
Experiment [7] can be described thus: qHTS profiling of the MIPE4 collection as inhibitors of Plasmodium falciparum (HB3) proliferation (AID 743347; call rule not given here;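 further: plate controls were DMSO vehicle wells for no effect and artemisinin wells for full effect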). The note with it: P. falciparum HB3 in erythrocytes, SYBR Green DNA, 72 h; at 28.5 µM (top of the series). An outline of the steps:
as §1

Experiment [8] in a line: qHTS assay for measurement of the activity of small molecule inhibitors on Zika virus induced Caspase-3 activity in human iPSC derived neural progenitor cells (hNPCs) (AID 1224857). Further: % of control where 0% means no effect; nearly all actives have a fitted effect of over 65% in size. An outline of the steps: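 Percent inhibition of virus-induced caspase-3/7 luminescence (Caspase-Glo), scaled between uninfected cells and Zika-infected cells. hNPCs received compound 1 hr before ZIKV at 2 FFU/cell, with 6 hours infection at 37 C.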

A short description of experiment [9]: qHTS Assay for Identifying Gametocytocidal Compounds (AID 743244). Further: potency means the concentration at half of the fitted maximal effect.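 On max response: on the % scale 0 is the no-effect control and ±100 the full control effect; actives lower the fluorescent signal which means gametocytes are killed.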 The note with it: P. falciparum 3D7 stage III-V gametocytes, alamarBlue, 72 h; max response: stronger effect = lower value. An outline of the steps:
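Viability read-out was resazurin reduction (alamarBlue, 24 h) measured at Ex 525/Em 598 nm. Beforehand, late-stage (III-V) 3D7 P. falciparum gametocytes at 20,000 cells/well were incubated with compound 72 h at 37C under 5% CO2.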

Experiment [10] in a line: qHTS assay for small molecule agonists of the antioxidant response element (ARE) signaling pathway measured by Nrf2-dependant transcriptional activity (AID 720636; active means well fitted curve in the direction sought with a large enough effect in the repeat runs; an effect the other way counts as inactive or inconclusive; further: % of control where 0% means no effect). Summed up: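 ARE-luc HepG2 cells carrying an Nrf2-responsive luciferase reporter were plated in medium with 1% dialyzed FBS, left 6 hr at 37 C to attach, then exposed to compound for 16 hr. Luciferase luminescence was read after ONE-Glo addition.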

Experiment [11] in a line: qHTS assay for small molecule agonists of the antioxidant response element (ARE) signaling pathway measured by Nrf2-dependant transcriptional activity - cell viability counter screen (AID 720653; active means well fitted curve in the direction sought with a large enough effect in the repeat runs; an effect the other way counts as inactive or inconclusive; further: on the % scale 0 is the no-effect control and ±100 the full control effect). The conditions noted are these: ARE-bla HepG2 viability, CellTiter-Glo ATP luminescence, 16 h; stronger effect = lower value. Summed up: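 ARE-bla HepG2 cells (2,000/well) rested 5 hrs at 37C/5% CO2, then exposed to compounds in DMSO for 16 hrs. Viability was read in the same wells as intracellular ATP by luminescence, 30 min at room temperature after reagent addition.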

A short description of experiment [12]: qHTS assay for cell viability of HEK293 cells (AID 743288). Further: on the % scale 0 is the no-effect control and ±100 the full control effect; nearly all actives have a fitted effect of over 50% in size. The note with it: ATP luminescence (CellTiter-Glo), 18 h, stronger effect = lower value. Summed up:
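Parental HEK293 cells, 2,000 per well, preincubated at least 5 h at 37 C, then exposed to compounds in DMSO for 18 h at 37 C. Viability by CellTiter-Glo ATP luminescence after 30 min at room temperature.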

Experiment [13] can be described thus: qHTS assay for cell viability of the p53RE-bla HCT-116 cell line (AID 743292). Further: on the % scale 0 is the no-effect control and ±100 the full control effect; nearly all actives have a fitted effect of over 55% in size. Summed up:
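CellSensor p53RE-bla HCT-116 cells, 4,000/well, preincubated 5 h at 37 C, then exposed to compounds in DMSO for 16 h at 37 C. Viability read as CellTiter-Glo luminescence (intracellular ATP) after 30 min at room temperature.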

Results filed as inconclusive are left out. Activity calls are given as the source filed them. Unless noted, the call rests on the fitted dose curve; in most records, active means well fitted curve in the direction sought with a large enough effect; inconclusive means small, poorly fitted or top-dose-only effect, or another doubt; inactive means no such curve, though single readings can be large; an effect the other way counts as inactive or inconclusive.

In turn, `O=C1C(=O)c2ccccc2C(O)=C1C1CCC(c2ccc(Cl)cc2)CC1` (stereo not given) gave a remaining parasite growth % (stronger effect = lower value) in experiment [1] of 9.76e-05%. The same compound gave an activity, percent of control in experiment [2] of 3.7%. The same compound displayed a remaining proliferation (% of control), lower = more inhibition in experiment [3] of 1.19%. Also, in experiment [4], the parasite growth, % of DMSO control was 9.11%. In addition, the parasite growth remaining, % of DMSO control (lower = more inhibition) in experiment [5] amounted to 9.71%. The same compound came in with a parasite growth, % of control (lower = inhibition) in experiment [6] of 18.4%. The compound also registered a growth, % of control in [7] of 5.96%. For the same compound, the Potency result in [8] was “inactive”. Turning to `O=C1OC2(c3ccccc31)c1cc(Br)c(O)c(Br)c1Oc1c2cc(Br)c(O)c1Br`, in experiment [9], the max response was -3.43% (inactive). Besides, the Potency result in [8] was “inactive”. In the case of `CO[C@H]1C=CO[C@@]2(C)Oc3c(C)c(O)c4c(O)c(c(/C=N/N5CCN(C)CC5)c(O)c4c3C2=O)NC(=O)/C(C)=C\C=C[C@H](C)[C@H](O)[C@@H](C)[C@@H](O)[C@@H](C)[C@H](OC(C)=O)[C@@H]1C`, in experiment [9], the Potency is 15.8 µM (active). In addition, the Potency result in experiment [8] was “inactive”.

Take `CC(C)[N+](C)(C)CC(O)COc1cccc2ccccc12` (stereo not given): the max response in experiment [9] was -10.5% (inactive). The Potency entry in experiment [8] is “inactive”. As to `CN(C)CCN1C(=O)c2ccccc2N(C)c2ccccc21`, the max response in [9] is -0.0527% (inactive). In addition, the Potency entry in [8] was “inactive”.

Regarding `C#C[C@]1(O)CC[C@H]2[C@@H]3[C@H](C)CC4=C(CCC(=O)C4)[C@H]3CC[C@@]21C`, in experiment [9], the max response is -5.37% (inactive). Further, the Potency result in experiment [8] was “inactive”. Consider `COc1ccc(CCN(C)CCCN2CCc3cc(OC)c(OC)cc3CC2=O)cc1OC`, for which the max response in experiment [9] was -9.4% (inactive). In addition, in experiment [8], the Potency result was “inactive”. `CC(=O)Nc1ccc(CC(=O)O)cc1`: the max response in experiment [9] was 7.88% (inactive). In addition, the Potency entry in [8] was “inactive”. The matching figures for `CCN1CCCC(OC(=O)C(c2ccccc2)c2ccccc2)C1` (stereo not given): -3.97% (inactive) and “inactive”. The matching figures for `CCOc1ccccc1OCCN[C@H](C)Cc1ccc(OC)c(S(N)(=O)=O)c1`: 5.89% (inactive) and “inactive”. For the compound `Cc1cc(C)cc(OCC2CNC(=O)O2)c1` (stereo not given), the max response in experiment [9] is -6.82% (inactive). Further, in experiment [8], the Potency result is “inactive”. The matching figures for `COc1cc(NS(=O)(=O)c2ccc(N)cc2)ncn1`: -7.94% (inactive) and “inactive”. Take `COc1ccc(C(=O)c2ccccc2O)c(O)c1`: the max response in [9] is 14.9% (inactive). The Potency entry in experiment [8] is “inactive”. On the same counts, the results for `CCCCC(CC)COC(=O)/C=C/c1ccc(OC)cc1` (stereo not given) are 11.8% (inactive) and “inactive”. With `N=C(N)N1CCc2ccccc2C1`, the max response in experiment [9] was 4.79% (inactive). Besides, in experiment [8], the activity change, negative = inhibition was -12.7% [at 4.53 µM] (inactive). With `OC1C(O)C(O)C(O)C(O)C1O` (stereo not given), in experiment [9], the max response was 0.49% (inactive). The Potency result in experiment [8] is “inactive”. In the case of `Cc1cccc(C)c1NC(=O)c1ccccc1C(=O)O`, the max response in experiment [9] is -7.1% (inactive). The Potency entry in experiment [8] is “inactive”. On the same counts, the results for `CC(C)Cc1ccc(CC(=O)O)cc1` are 6.47% (inactive) and “inactive”. In the case of `C[N+]1(C)CCC(=C(c2ccccc2)c2ccccc2)CC1`, the remaining parasite growth % (stronger effect = lower value) in [1] came to 4.05% [at 18.4 µM]. In addition, the activity, percent of control in [2] was 22.2% [at 18.4 µM]. The Potency entry in [8] is “inactive”. As to `CNCCCCOc1ccccc1Cc1ccccc1`, the Potency in experiment [9] is 18.7 µM (active). The compound also gave a remaining parasite growth % (stronger effect = lower value) in [1] of 65.9%. For the same compound, the activity, percent of control in experiment [2] was 31.1%. In addition, the remaining proliferation (% of control), lower = more inhibition in experiment [3] amounted to 42.9%. For the same compound, in experiment [8], the Potency result is “inactive”. With `CC(O)Cn1cnc2c1c(=O)n(C)c(=O)n2C` (stereo not given), in experiment [9], the max response was 5.34% (inactive). The same measure, in the same setting: with `c1ccc(CC2=NCCN2)cc1` the figure was -3.06% (inactive); with `COc1ccccc1N1CCN(CCCCNC(=O)c2ccc(-c3ccc(C(C)=O)cc3)cc2)CC1`, 3.48% (inactive). In the case of `Cc1cc(CC(=O)O)c(C)n1-c1ccc(Cl)cc1`, the max response in experiment [9] was -9.92% (inactive). Same read-out and setting: as for `CC(=O)Oc1ccc(C)cc1`, the figure is -2.81% (inactive). In the case of `CCOC(=O)c1c(N)sc2c1CCN(Cc1ccccc1)C2`, the Potency in experiment [9] was 11.2 µM (active). For the compound `CCCCc1cc2ccccc2c(OCCN(C)C)n1`, the max response in experiment [9] is -5.86% (inactive).

With `O=C(CCN1CCN2CCCC2C1)N1c2ccccc2Sc2ccc(Cl)cc21` (stereo not given), in experiment [9], the Potency was 22.4 µM (active). Consider `O=C1c2cccc3c2[C@H](CCC3)CN1[C@@H]1CN2CCC1CC2`, for which, in experiment [9], the max response was -7.45% (inactive). As for `Nc1ccc(S(=O)(=O)Nc2cnc3ccccc3n2)cc1`, the max response in [9] was -6.45% (inactive).

For `O=C(O)C(Cc1cc(I)c(O)c(I)c1)c1ccccc1` (stereo not given), in [9], the max response is -2.86% (inactive). The same measure, in the same setting: with `NC(=O)n1c(O)c(C(=O)c2cccs2)c2cc(Cl)ccc21` the figure was -6.13% (inactive); with `CCCCNC(=O)NS(=O)(=O)c1ccc(N)cc1`, 19.8% (inactive). With `CCCCCCCCCCCCCC(=O)OC(C)C`, the compound was called inactive in experiment [10] and in [13]. Further, the max response in experiment [11] is -11.9% (inactive); in experiment [9], -3.41% (inactive); in [12], -1.19% (inactive). Turning to `C#C[C@]1(O)CC[C@H]2[C@@H]3CCC4=Cc5oncc5C[C@]4(C)[C@H]3CC[C@@]21C`, the compound was called inactive in experiment [10] and in [13]. The figures for the max response in experiment [11], in experiment [9] and in experiment [12] were 1.42% (inactive), -4.72% (inactive) and -10.7% (inactive), respectively. In the case of `COC(=O)C(c1ccccc1Cl)N1CCc2sccc2C1` (stereo not given), the max response in [9] was 14.8% (inactive). On the same count and under the same terms, with `CCNC(=O)NCc1cccc(Cl)c1` the figure was 8.55% (inactive). Consider `CCCCCCCCNC(C)C(O)c1ccc(SC(C)C)cc1` (stereo not given), for which the Potency in [9] is 2.51 µM (active).

On to `C/C=C/C=N/NC(=O)c1ccncc1`, for which the max response in experiment [9] was -5.06% (inactive).

With `Nc1nc(Cl)nc2c1ncn2[C@@H]1O[C@H](CO)[C@@H](O)[C@@H]1F`, the max response in [9] is 14.9% (inactive). With `CN(C)CCOC(=O)C(c1ccccc1)C1(O)CCCC1` (stereo not given), the max response in experiment [9] was 1.53% (inactive). Consider `Nc1nc(N)c(-c2ccccc2)s1`, for which, in [9], the max response was -3.45% (inactive). Same read-out and setting: as for `O=C(O)CCc1nc2ccccc2[nH]1`, the figure is 8.17% (inactive). With `Oc1ccccc1C=NCc1ccccc1`, the max response in experiment [9] is 0.984% (inactive). For `O=c1[nH]c(=O)n([C@H]2C[C@H](O)[C@@H](CO)O2)cc1F`, in experiment [9], the max response was 4.58% (inactive). Same read-out and setting: as for `CCCCNc1ccc(C(=O)OCCOCCOCCOCCOCCOCCOCCOCCOCCOC)cc1`, the figure is -1.52% (inactive); as for `CN1CCN(c2c(F)cc3c(=O)c(C(=O)O)cn4c3c2SCC4)CC1`, 9.27% (inactive).

These data come from PubChem BioAssay (NCATS).
